Only a selection was taken, and hits are over-represented in it overall.
HIV RNase H inh-1: HIV-1 RT RNase H inhibitors, primary screen, biochemical, fluorescence. Gag-Pol polyprotein (Human immunodeficiency virus type 1 group M subtype B (isolate …. RT-RNase H RNA/DNA duplex cleavage. inhibition, % at 10 µM. 65,000 tested, 1.9% active; in the data active means inhibition above about 50%
RmlCD inh mix: RmlC and RmlD coupled enzyme inhibitors, primary screen, biochemical, 384-well, compound mixtures, retest; inhibition, % at 5.5 µM; RmlC/RmlD coupled enzyme inhibition, 384-well mixture HTS; 110,000 tested, 0.39% active; AID 1532, 2009; in the data active means inhibition above about 30%, passing the limit was not always enough; inconclusive means no clear call, values can overlap the other calls
HIV RNase H inh-2: HIV-1 RT RNase H inhibitors, retest, confirmation, biochemical; shares compounds with HIV RNase H inh-1; Recombinant RT RNase H, fluorescent RNA/DNA duplex cleavage; inhibition, % at 10 µM; 1,000 tested, 39% active; AID 651, 2007; in the data active means inhibition above about 48%; inconclusive means no clear call, values can overlap the other calls
Numbers stand for hits; n = inactive; u = inconclusive; x = no result given.

SMILES	HIV RNase H inh-1	RmlCD inh mix	HIV RNase H inh-2
COc1cccc(-n2nnnc2SCC(=O)NCCc2ccccc2)c1	70	n	n
Cc1ccccc1-n1c(SC/C(O)=C(\C#N)c2nc3ccccc3[nH]2)nnc1-c1ccncc1	n	n	x
Cc1nc2ccccc2c(=O)n1NC(=O)COc1ccccc1	n	n	x
CCOc1ccccc1-c1nn2c(Cc3ccccc3)nnc2s1	n	n	x
CCc1ccc2[nH]c(=O)c(CN(Cc3ccc4c(c3)OCO4)C(=O)c3ccco3)cc2c1	58	n	n
COc1ccc(C2C(C(C)=O)=C(C)N=c3s/c(=C/c4ccc5c(c4)OCO5)c(=O)n32)cc1 (configuration not stated)	69.6	x	53.6
O=C(N[C@@H](Cc1ccccc1)C(=O)OCc1ccccc1)c1nc[nH]c1C(=O)N1CCc2ccccc2C1	x	n	x
Cc1c(C=O)cnn1CCC(=O)O	x	n	x
Cc1noc(C)c1CSc1nnc(-c2ccccc2)n1N	x	n	x
CCn1c(Cc2ccccc2)nnc1SCC(=O)Nc1nc(C)c(C)s1	64	n	n
CCn1c(SCC(=O)Nc2cccc(C)c2)nc2c(c1=O)SC(C)C2 (configuration not stated)	n	n	x
O=C(O[C@H]1[C@H](Oc2ccccc2COC(=O)C2(O)C=CCCC2=O)O[C@H](CO)[C@@H](O)[C@@H]1O)c1ccccc1 (some centres not stated)	x	n	x
CC(C)N(C(=O)COC(=O)c1cc(Cl)cc(Cl)c1N)C(C)C	x	n	x
CC1CCN(C(=O)CSc2nncn2-c2ccccn2)CC1	76	n	n
N#Cc1c(N)n[nH]c1-c1cc2c([nH]1)CCCC2	n	n	x
CN1CCN(C2=C(Cl)C(=O)N(CCc3ccccc3)C2=O)CC1	n	n	x
CC(=O)Nc1nc(CC(C)C)cc(-c2ccco2)c1C#N	n	n	x
C=CC[C@]12C=C(OC)C(=O)C=C1O[C@@H](c1ccc3c(c1)OCO3)[C@H]2C	x	n	x
CCCCCC#CCC#CCC#CCC#CCCCC(=O)O	97	u	66
Cc1[nH]c(=S)c(C#N)c(C)c1C(=O)Nc1ccccc1	x	n	x
COc1cc(Cn2c(N)c(C#N)c3nc4ccccc4nc32)cc(OC)c1	n	x	x
COC(=O)c1cc(-c2c(C)oc3cc(OC(C)C)ccc3c2=O)c(C)o1	n	n	x
CCOC(=O)c1sc(Nc2ccccc2)nc1C	x	n	x
C=CCn1c(SCc2cc(=O)n3ccsc3n2)nnc1C1CCCCC1	67	n	n
CCOC(=O)c1c(N)sn(-c2ccccc2C)c1=S	92	n	71
SMILES	HIV RNase H inh-1	RmlCD inh mix	HIV RNase H inh-2
CCOC(=O)CN1C(=O)N[C@@H](c2ccco2)C(C(C)=O)=C1C	x	n	x
Cc1nn(-c2ccccc2)c2[nH]c(=O)c(CNc3ccc4c(c3)OCCO4)cc12	80	n	n
CC(C)(C)C(=O)NC1CCN(S(=O)(=O)c2ccc(C(F)(F)F)cc2)CC1	x	n	x
N#Cc1cnn2c(-c3ccccc3)ccnc12	x	n	x
CCCCOC(=O)Nc1cc(Cl)ccc1C	x	n	x
COc1ccc(-c2nnc(SCc3cccc(C)c3)n2N)cc1	x	n	x
OCCn1c(CSc2nc3ccccc3n2CCO)nc2ccccc21	n	n	x
CCOC(=O)CSc1n[nH]c(NC(=O)c2cccc(C(F)(F)F)c2)n1	x	n	x
COc1ccc(CN(Cc2cc3cc4c(cc3[nH]c2=O)OCO4)C(=O)NC2CCCCC2)cc1	n	n	x
CCc1nnc2sc(-c3ccc(NC(=O)c4ccc5c(c4)OCCO5)cc3)nn12	n	n	x
C=CCn1c(N)c(C(=O)NCCC2=CCCCC2)sc1=S	81	n	87
CC1(C)Cc2ccccc2C(N)=C1C#N	n	n	x
Cc1cc(=O)[nH]c2cc(O)ccc12	x	n	x
CC(=O)O[C@H]1CC[C@]2(C)[C@H]3CC=C4[C@@H]5[C@@H](C)[C@H](C)CC[C@]5(C(=O)O)CC[C@@]4(C)[C@]3(C)CC[C@H]2C1(C)C	x	n	x
CC1(C)Cc2c(sc3c2C(=O)NC(c2cccnc2)N3)CO1 (configuration not stated)	54	n	n
COc1ccc(C(=O)N=c2sc3c(C)ccc(OC)c3n2C)cc1	x	n	x
CC1(C)CC(=O)C=C(c2cccs2)C1	x	n	x
Clc1ccc(-c2ccc(/C=N/Nc3cc(N4CCOCC4)nc(N4CCOCC4)n3)o2)cc1	x	n	x
CCCC(C(=O)NC1CCCCC1)N(CC1CCCO1)C(=O)CNS(=O)(=O)c1ccc(F)cc1 (configuration not stated)	58	n	n
N#Cc1c(N)n(CCOC(=O)c2cccc(Br)c2)c2nc3ccccc3nc12	n	n	x
COC(=O)c1c(N)n(CCCN2CCOCC2)c2nc3ccccc3nc12	x	n	x
Cc1cc(NC(=O)CSc2nc3cc4c(cc3c(=O)n2CCc2ccccc2)OCO4)no1	78	n	71
CN1CCc2c(sc3c2C(=O)NC(c2cn(Cc4ccccc4)c4ccccc24)N3)C1 (configuration not stated)	n	n	x
Cc1cccc(NC(=S)NNC(=O)c2nn(C)cc2Cl)c1	x	n	x
CCCSc1nc2c(cnn2-c2ccc(Cl)cc2)c(=O)[nH]1	55.8	n	66.5
SMILES	HIV RNase H inh-1	RmlCD inh mix	HIV RNase H inh-2
Cc1cc(C)c(C#N)c(SCC(=O)C(C)(C)C)n1	x	n	x
CC(C)C[C@H](NC(=O)c1[nH]cnc1C(=O)Nc1ccccc1)C(=O)OC(C)(C)C	x	n	x
Cc1ccccc1NS(=O)(=O)c1ccc(OCC(=O)N2CCCCC2)cc1	x	n	x
Cc1ccc(-c2nnn(CC(=O)Nc3cccc4c3CCCC4)n2)o1	71	n	n
N#Cc1c(N)sc(=S)c2c1CCN(Cc1ccccc1)C2	66	119	n
CCCCN1C2=C(C(=O)CCC2)C(c2ccc(Cl)c(Cl)c2)C2=C1c1ccccc1C2=O (configuration not stated)	x	n	x
COC(C[C@@H]1O[C@@H]1[C@@H](O)COCc1ccccc1)OC	x	n	x
CCOc1ccc(N2Cc3ccccc3C2)cc1	73	n	61
COc1[nH]c(/N=C/c2ccccc2)c(C#N)c1C#N	53	n	n
Cc1nn2c(-c3cccc(NC(=O)CSc4nc5ccccc5o4)c3)nnc2c2ccccc12	88.5	n	66.4
COC(=O)c1ccc2c(c1)N(Cc1nc(-c3ccc(Cl)cc3)oc1C)C(=O)C1CCCN21 (configuration not stated)	78	x	96
COc1cc(C(=S)N2CCCC2)cc(Cl)c1O	70.9	n	x
CCCSc1nc2c(c(=O)[nH]c(=O)n2C)n1Cc1ccc(C)cc1	n	n	x
CCn1c(SCC(=O)Nc2oc(-c3ccccc3)c(-c3ccccc3)c2C#N)nnc1-c1ccco1	64	n	n
CCOC(=O)C1C2C=CC(CC2)N1c1ccccc1 (configuration not stated)	x	n	x
COc1cc(C(=S)N2CCCCC2)ccc1O	x	n	x
CC(C)COc1ccc2[nH]c3c(c2c1)CCCC3=O	x	n	x
CCCOC(=O)NC(CC)COC(=O)Nc1cc(C)ccc1C (configuration not stated)	93	n	n

Bioassay records: PubChem, several laboratories
